Structures are written as SMILES. Several values for one entry are separate records, joined by “and”; a condition that tells them apart may be missing. Equal values may be shown once. ± gives the uncertainty stated by the source. Over roughly 9,900 compounds, “viability index relative to DMSO control” has its median near 1; the lowest 2% begin near 0.85. This excerpt belongs to a sample that is enriched for the lowest values.

For this assay, the system named is Plasmodium falciparum NF54 stage V gametocytes. Description: viability index relative to DMSO control (fraction); higher = less gametocyte killing. The settings on record: 2.5 µM, incubation time: 72 h. How it is done:
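Broad DOS informer set and blood-stage-active DOS compounds screened in duplicate at 2.5 µM against P. falciparum NF54 stage V gametocytes with the serum-free one-step SaLSSA (1536-well): 72 h at 37 °C under low oxygen, then saponin lysis and MitoTracker Red CMXRos staining, with high-content imaging. Viability index = viable-object count divided by the plate mean of DMSO wells (0 = killed, about 1 = inactive).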

The mark [1] stands for this setting: library set: Broad Institute DOS.
Setting [2] is: library set: Broad Institute Blood Stage.

As to `C[C@@H]1CN([C@@H](C)CO)C(=O)c2cc(NC(=O)Nc3ccccc3)ccc2O[C@H]1CN(C)Cc1ccccc1`, the viability index under setting [1] is 0.979 ± 0.015.

As to `C[C@@H]1CCCCO[C@H](CN(C)Cc2ccc(Cl)c(Cl)c2)[C@@H](C)CN([C@H](C)CO)C(=O)c2cc(NC(=O)c3ccncc3)ccc2O1`, under setting [1], the viability index was 1.05 ± 0.047.

The molecule `CCCNC(=O)Nc1ccc2c(c1)OC[C@@H](C)N(C(=O)C1CCOCC1)C[C@H](C)[C@H](OC)CN(C)C2=O` yielded a viability index under setting [1] of 0.996 ± 0.052.

Under setting [1], `O=C(C1CCCCC1)N1C[C@@H]2N[C@H](C1)[C@H]2c1ccc(-c2ccccc2F)cc1` showed a viability index of 1.08 ± 0.092.

As for `N#C[C@H]1[C@@H](c2ccccc2-c2cccc(F)c2)[C@H](CO)N1S(=O)(=O)c1cccc(F)c1`, under setting [1], the viability index turned out to be 1.17 ± 0.1.

In the case of `CN1c2ccc(-c3ccc(F)cc3)cc2[C@@H]2[C@@H](CCN2C(=O)Cc2cccnc2)[C@@H]1CO`, the viability index under setting [1] came out at 1.09 ± 0.061.

Take `Fc1cccc(-c2ccc([C@@H]3[C@@H]4CN(Cc5cncnc5)C[C@H]3N4)cc2)c1`: the viability index under setting [1] stood at 1.04 ± 0.06.

`Cc1cccc(-c2ccc([C@@H]3[C@@H]4CN(Cc5cccc(F)c5)C[C@H]3N4)cc2)c1`: under setting [1], the viability index is 0.816 ± 0.064.

On to `CN(C)C(=O)c1cccc(-c2cccc(-c3nc(C(=O)N4CCCCC4)cc4c3[C@H](CCO)N([S@@](=O)C(C)(C)C)C4)c2)c1`, for which the viability index under setting [1] turned out to be 1.04 ± 0.0013.

Under setting [1], `COCC(=O)N1[C@@H]2CN(C)c3ccccc3[C@@H]2[C@@H]1CO` came in with a viability index of 1.05 ± 0.034.

Take `CN(C)CC(=O)N1C[C@@H]2N[C@H](C1)[C@@H]2c1ccc(-c2ccccc2F)cc1`: under setting [1], the viability index turned out to be 0.745 ± 0.074.

Take `Cc1cccc(-c2ccc([C@@H]3[C@@H]4CN(C(=O)CN(C)C)C[C@H]3N4)cc2)c1`: the viability index under setting [1] came to 0.477 ± 0.045.

Regarding `O=C(C1CC1)N1C[C@@H]2N[C@H](C1)[C@@H]2c1ccc(-c2ccccc2F)cc1`, the viability index under setting [2] is 0.988 ± 0.046.

With `C[C@@H]1CN([C@H](C)CO)C(=O)c2c(c3ccccc3n2C)-c2ccccc2CO[C@H]1CN(C)C(=O)[C@@H](Cc1ccccc1)N(C)C`, under setting [1], the viability index amounted to 1.14 ± 0.11.

With `COCC(=O)Nc1ccc2c(c1)C(=O)N(C)C[C@@H](OC)[C@H](C)CN(CCc1ccccc1)[C@H](C)CO2`, the viability index under setting [1] was 1.05 ± 0.042.

With `Cc1cccc(-c2ccc([C@@H]3[C@@H]4CN(C(=O)c5ccncc5)C[C@H]3N4)cc2)c1`, under setting [1], the viability index is 1.09 ± 0.12.

For `O=C(C[C@@H]1C=C[C@H](NC(=O)Nc2ccccc2F)[C@@H](CO)O1)NCc1ccc(-c2ccccc2)cc1`, the viability index under setting [1] is 1.11 ± 0.14.

In turn, `Cc1cccc(-c2ccc([C@H]3[C@@H]4CN(Cc5cccc(F)c5)C[C@H]3N4)cc2)c1` had a viability index under setting [1] of 1.053 ± 0.0043.

`C/C=C/c1ccc([C@@H]2[C@@H](CO)N3C(=O)CN(S(=O)(=O)c4ccccc4)C[C@H]23)cc1` yielded a viability index under setting [1] of 1.11 ± 0.026.

For `CN(C)CC(=O)N1C[C@@H]2N[C@H](C1)[C@@H]2c1ccc(C2=CCCCC2)cc1`, the viability index under setting [1] was found to be 0.898 ± 0.013.

Molecule `O=C(Nc1ccccc1)N1C[C@@H]2N[C@H](C1)[C@H]2c1ccc(-c2ccccc2F)cc1` gave a viability index under setting [1] of 1.1 ± 0.05.

Under setting [1], `O=C(Nc1ccccc1)N1C[C@@H]2N[C@H](C1)[C@@H]2c1ccc(-c2ccccc2F)cc1` showed a viability index of 1.03 ± 0.08.

In turn, `CN(C)CC(=O)N1C[C@@H]2N[C@H](C1)[C@H]2c1ccc(-c2ccccc2F)cc1` had a viability index under setting [1] of 0.832 ± 0.011.

On to `C/C=C/c1ccc([C@H]2[C@@H](CO)N3CCCCN(S(=O)(=O)c4ccc(OC)cc4)C[C@@H]23)cc1`, for which the viability index under setting [1] turned out to be 0.972 ± 0.078.

Molecule `C[C@H]1CN([C@@H](C)CO)C(=O)Cc2cc(NC(=O)CCC(F)(F)F)ccc2O[C@H]1CN(C)CC1CC1` displayed a viability index under setting [1] of 1.0278 ± 0.00041.

Under setting [1], `O=C(C[C@H]1C=C[C@@H](NC(=O)c2ccncc2)[C@@H](CO)O1)NCC1CC1` registered a viability index of 1.08 ± 0.03.

In turn, `COc1ccc2c3c([nH]c2c1)[C@@H](CO)N(C[C@]31CCN(Cc2ccccc2Cl)CC1)S(=O)(=O)c1cn(C)cn1` returned a viability index under setting [1] of 0.955 ± 0.018.

For `O=C(Cc1ccncc1)NCC[C@H]1CC[C@H](NS(=O)(=O)c2ccccc2Cl)[C@H](CO)O1`, under setting [1], the viability index came out at 1.09 ± 0.031.

Turning to `CN1[C@@H]2Cn3c(ccc(-c4ccncc4)c3=O)[C@H]1[C@@H](C(=O)N1CCC(Cc3ccccc3)CC1)[C@@H]2CO`, the viability index under setting [1] worked out at 1.11 ± 0.041.

`COc1ccc2c3c([nH]c2c1)[C@H](CO)N(C[C@]31CCN(Cc2cncnc2)CC1)C(=O)CN(C)C`: the viability index under setting [1] turned out to be 0.991 ± 0.06.

Turning to `O=C(NC[C@@H]1[C@H](c2ccccc2)[C@H](CO)N1Cc1ccccn1)C1CCCC1`, the viability index under setting [1] came out at 0.684 ± 0.14.

On to `O=C(NC[C@H]1[C@H](c2ccccc2)[C@@H](CO)N1Cc1ccccn1)C1CCCC1`, for which the viability index under setting [1] came out at 0.9562 ± 0.0077.

As for `O=C(NC[C@@H]1[C@@H](c2ccccc2)[C@H](CO)N1Cc1ccccn1)C1CCCC1`, the viability index under setting [1] is 1.05 ± 0.068.

In turn, `N#C[C@H]1[C@H](c2ccc(C#Cc3ccccc3F)cc2)[C@@H](CO)N1C(=O)c1cccnc1` gave a viability index under setting [1] of 1.02 ± 0.033.

The molecule `C[C@H](CO)N1C[C@H](C)[C@H](CN(C)CC2CC2)Oc2ccc(NC(=O)CCC(F)(F)F)cc2CC1=O` registered a viability index under setting [1] of 0.953 ± 0.022.

Under setting [1], `C[C@@H]1CN([C@@H](C)CO)C(=O)c2ccccc2-c2ccccc2CO[C@@H]1CN(C)Cc1cccnc1` registered a viability index of 1.049 ± 0.005.

Under setting [2], `OC[C@H]1[C@@H](c2ccc(-c3ccc(F)cc3)cc2)[C@@H]2CN(CCC(F)(F)F)CCCCN12` had a viability index of 0.959 ± 0.057.

As for `CCCN1[C@H](CO)[C@H](c2ccc(C#Cc3ccccc3)cc2)[C@@H]1CNC1CCCC1`, the viability index under setting [1] was 0.914 ± 0.021.

Take `OC[C@@H]1[C@H](c2ccc(-c3ccc(F)cc3)cc2)[C@H](CNC2CCCC2)N1CCC(F)(F)F`: the viability index under setting [1] turned out to be 0.837 ± 0.1.

Molecule `OC[C@@H]1[C@H](c2ccc(-c3ccc(F)cc3)cc2)[C@@H](CNC2CCCC2)N1CCC(F)(F)F` had a viability index under setting [1] of 0.557 ± 0.096.

In turn, `CCC(=O)NC[C@H]1[C@@H](c2ccc(-c3ccc(C#N)cc3)cc2)[C@@H](CO)N1CCC(F)(F)F` returned a viability index under setting [1] of 1.01 ± 0.028.

With `CN(C[C@H]1[C@@H](c2ccc(C3=CCCC3)cc2)[C@@H](CO)N1CCC(F)(F)F)S(C)(=O)=O`, the viability index under setting [1] worked out at 1.02 ± 0.046.

`CO[C@H](CN(C)C(=O)c1cnccn1)[C@H](C)CN([C@H](C)CO)S(=O)(=O)c1ccccc1` gave a viability index under setting [1] of 0.948 ± 0.067.

`COc1ccc(CNC(=O)C[C@H]2CC[C@H](NC(=O)CN(C)C)[C@@H](CO)O2)cc1` yielded a viability index under setting [1] of 1.1 ± 0.008.

In the case of `NCC[C@@H]1CC[C@@H](NS(=O)(=O)c2ccc(Cl)cc2)[C@@H](CO)O1`, the viability index under setting [1] was 1.02 and 1.13.

Take `NCC[C@H]1CC[C@H](NS(=O)(=O)c2ccc(Cl)cc2)[C@H](CO)O1`: the viability index under setting [1] was 0.803 and 1.11.

Consider `NCC[C@@H]1CC[C@H](NS(=O)(=O)c2ccc(Cl)cc2)[C@H](CO)O1`, for which the viability index under setting [1] came to 1.08 ± 0.093.

Under setting [1], `C[C@@H]1C/C=C/C[C@@H](c2cccc(Cl)c2)NC(=O)[C@H](Cc2ccccc2)N(C)C(=O)c2ccccc2O1.C[C@@H]1C/C=C\C[C@@H](c2cccc(Cl)c2)NC(=O)[C@H](Cc2ccccc2)N(C)C(=O)c2ccccc2O1` returned a viability index of 0.94 ± 0.029.

For the molecule `C[C@@H]1C/C=C/C[C@H](c2cccc(Cl)c2)NC(=O)[C@@H](Cc2ccccc2)N(C)C(=O)c2ccccc2O1.C[C@@H]1C/C=C\C[C@H](c2cccc(Cl)c2)NC(=O)[C@@H](Cc2ccccc2)N(C)C(=O)c2ccccc2O1`, the viability index under setting [1] came out at 0.9516 ± 0.0088.

Molecule `C[C@@H]1C/C=C/C[C@@H](c2cccc(Cl)c2)NC(=O)[C@@H](Cc2ccccc2)N(C)C(=O)c2ccccc2O1.C[C@@H]1C/C=C\C[C@@H](c2cccc(Cl)c2)NC(=O)[C@@H](Cc2ccccc2)N(C)C(=O)c2ccccc2O1` showed a viability index under setting [1] of 0.812 ± 0.044.

For the origin of these results see the supplement of paper PMC4723716.
